{"source": "PubChem BioAssay AID485297", "about": "(National Center for Advancing Translational Sciences (NCATS), 2010)", "note": "In all, about 320,000 compounds went through this assay and about 9,100 (2.8%) were called active. About 3% were inconclusive and are not listed. Calls come from the whole dose curve; as a rule, active = well fitted activation curve with a large enough effect; inconclusive = small, poorly fitted or top-dose-only effect; inactive = no such curve, though single readings can be large or run the other way. For the sample, actives were picked, then their nearest neighbours and some compounds at random. Potency is the fitted concentration of half-maximal effect."}
{"assay": "qHTS Assay for Rab9 Promoter Activators; note: nearly all actives have a fitted effect of over 60% in size; for activation, negative = inhibition: % of control where 0% means no effect", "conditions": "Huh7 Rab9 promoter-luciferase reporter, luminescence, 24 h; series mostly up to 9.22 µM; activation, negative = inhibition: at the top concentration", "how_it_was_run": "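Promoter activation is measured as luciferase luminescence in Huh7 cells stably transfected with a Rab9 promoter–luciferase construct, following 24 h compound exposure at 37 °C and 10 min reagent incubation at ambient temperature.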"}
{"smiles": "O=C(CCc1ccccc1Cl)Nc1ccc(S(=O)(=O)Nc2nccs2)cc1", "activation, negative = inhibition": "-4.37% (inactive)"}
{"smiles": "Cn1ccc(NC(=O)Nc2ccc(Cl)cc2)n1", "activation, negative = inhibition": "25.5% (inactive)"}
{"smiles": "CCN(CC(=O)Nc1ccccc1C(=O)NC1CC1)Cc1cccs1", "activation, negative = inhibition": "3.29% (inactive)"}
{"smiles": "O=C(NC1CCCC1)c1cc(-c2ccccc2)on1", "Potency": "2 µM (active)"}
{"smiles": "COc1ccc(NC(=O)c2ccc(OC)cc2)cc1", "Potency": "1.41 µM (active)"}
{"smiles": "O=C(CC1SC(N2CCCC2)=NC1=O)Nc1ccc(C(=O)NCCc2ccc(F)cc2)cc1", "note": "(configuration not stated)", "activation, negative = inhibition": "0.532% (inactive)"}
{"smiles": "CC(=O)Oc1ccc2c(c1)C(=O)c1ccccc1C2=O", "activation, negative = inhibition": "13.4% (inactive)"}
{"smiles": "O=C(Nc1nc(-c2ccc(-c3ccccc3)cc2)cs1)c1cnccn1", "activation, negative = inhibition": "15% (inactive)"}
{"smiles": "COc1ccc(-c2sc3ccc(OC)cc3c2C#Cc2ccccn2)cc1", "activation, negative = inhibition": "-0.366% (inactive)"}
{"smiles": "Cc1ccc(C(=O)CN2C(=O)NC3(CCOc4ccccc43)C2=O)s1", "note": "(configuration not stated)", "activation, negative = inhibition": "-1.26% (inactive)"}
{"smiles": "O=c1c2ccccc2nc2n1C(CSc1ccc(Cl)cc1)CN2", "note": "(configuration not stated)", "activation, negative = inhibition": "-4.15% (inactive)"}
{"smiles": "COc1ccc(N2CCN(C(=O)/C(C#N)=C/c3ccccc3)CC2)cc1", "activation, negative = inhibition": "-3.49% (inactive)"}
{"smiles": "O=c1c2ccccc2ccc2ccc(P(=O)(O)O)cc12", "activation, negative = inhibition": "-4.2% (inactive)"}
{"smiles": "CN(CC(=O)Nc1c(Cl)cccc1Cl)C(=O)CC1OC(=O)c2ccccc21", "note": "(configuration not stated)", "activation, negative = inhibition": "-4.49% (inactive)"}
{"smiles": "COC(=O)c1ccc(/C=N/NC(=O)C(=O)N2CCCCCC2)cc1", "activation, negative = inhibition": "-7.08% (inactive)"}
{"smiles": "C=CCN1CCN(C(=O)CCCc2ccccc2)CC1", "Potency": "0.1 µM (active)"}
{"smiles": "O=C(NCCC1=CCCCC1)c1ccc(Cl)c([N+](=O)[O-])c1", "activation, negative = inhibition": "3.78% (inactive)"}
{"smiles": "COc1cccc(CC(=O)Nc2nc(-c3ccc(OC)c(OC)c3)cs2)c1", "activation, negative = inhibition": "-3.51% (inactive)"}
{"smiles": "Cc1ccc(NC(=O)Cn2nnc(C(=O)NCc3ccco3)c2N)c(C)c1", "activation, negative = inhibition": "-1.28% (inactive)"}
{"smiles": "COc1cc(C(=O)OCc2ccc([N+](=O)[O-])cc2)cc(OC)c1OC", "activation, negative = inhibition": "-2% (inactive)"}
{"smiles": "Cc1ccc(S(=O)(=O)N2CCCCC2)cc1C(=O)N1CCN(CCO)CC1", "activation, negative = inhibition": "-5.51% (inactive)"}
{"smiles": "O=C(Nc1ccc(NC(=O)c2ccccc2F)cc1)c1ccccc1F", "activation, negative = inhibition": "3.15% (inactive)"}
{"smiles": "O=C(CSc1nnc(COc2ccc(Cl)cc2)n1Cc1ccco1)N1CCNC1=O", "activation, negative = inhibition": "-0.0536% (inactive)"}
{"smiles": "Cc1cc(C(=O)COc2ccc(Br)cc2F)c(C)n1C1CC1", "activation, negative = inhibition": "18.2% (inactive)"}
{"smiles": "C/C(=N\\Nc1cccc(C(=O)O)c1)c1ccc2c(c1)Nc1ccccc1S2", "Potency": "3.16 µM (active)"}
{"smiles": "Cc1ccc(C)c(NC(=O)C(c2ccccc2)N2CCN(CC(=O)NC3CC3)CC2)c1", "note": "(configuration not stated)", "activation, negative = inhibition": "-2.84% (inactive)"}
{"smiles": "O=C(COC(=O)C1CC2CCCC(C1)C2=O)NC(=O)c1ccccc1", "note": "(configuration not stated)", "activation, negative = inhibition": "17.8% (inactive)"}
{"smiles": "Cc1onc(-c2ccccc2)c1C(=O)N1CCN(S(=O)(=O)c2ccccc2C(F)(F)F)CC1", "activation, negative = inhibition": "1.61% (inactive)"}
{"smiles": "CC(=O)c1ccc(NC(=O)c2cc(-c3cccs3)on2)cc1", "activation, negative = inhibition": "-1.85% (inactive)"}
{"smiles": "O=C(CCS(=O)(=O)Cc1ccccc1)Nc1ccc2c(c1)OCCO2", "activation, negative = inhibition": "-1.29% (inactive)"}
{"smiles": "COc1ccc2c(c1)c(C(=O)N/N=C/c1cccs1)c(C)n2C", "activation, negative = inhibition": "-6.43% (inactive)"}
{"smiles": "C=CCn1c(SCC(=O)Nc2ccc(NC(C)=O)cc2)nc2sc(C)c(C)c2c1=O", "activation, negative = inhibition": "-8.33% (inactive)"}
{"smiles": "O=C(CCNS(=O)(=O)c1ccccc1)NCCCc1ccccc1", "activation, negative = inhibition": "2.02% (inactive)"}
{"smiles": "CC(C)Cc1cc(C(=O)NCCc2ccccc2)no1", "Potency": "3.16 µM (active)"}
{"smiles": "O=C(COC(=O)CNC(=O)C1CCCCC1)Nc1cccc(F)c1", "activation, negative = inhibition": "1.46% (inactive)"}
{"smiles": "CSCCC(NC(=O)c1ccccc1)C(=O)N1CCCCCCC1", "note": "(configuration not stated)", "activation, negative = inhibition": "-7.23% (inactive)"}
{"smiles": "O=C(CCCc1ccccc1)NCc1ccccc1", "activation, negative = inhibition": "15.9% (inactive)"}
{"smiles": "O=S(=O)(c1ccc(SCc2ccccc2)nc1)N1CCCCCC1", "activation, negative = inhibition": "-1.04% (inactive)"}
{"smiles": "COc1ccc(C(=O)Nc2ccccc2C(=O)NCc2ccco2)cc1", "activation, negative = inhibition": "-0.959% (inactive)"}
{"smiles": "OC(c1nnc(-c2ccccc2)o1)c1cccs1", "note": "(configuration not stated)", "Potency": "4.47 µM (active)"}
{"smiles": "CSCCC(NC(=O)c1ccccc1)C(=O)N1CCN(Cc2ccc(Cl)cc2)CC1", "note": "(configuration not stated)", "activation, negative = inhibition": "-0.803% (inactive)"}
{"smiles": "CCN(C(=O)COC(=O)Cc1c(F)cccc1Cl)c1c(N)n(Cc2ccccc2)c(=O)[nH]c1=O", "activation, negative = inhibition": "-0.28% (inactive)"}
{"smiles": "CN(C)CCN=c1cc(-c2ccccc2)oc2ccc(Cl)cc12", "Potency": "2.82 µM (active)"}
{"smiles": "COc1ccccc1NC(=O)COC(=O)COc1ccccc1F", "activation, negative = inhibition": "-7.1% (inactive)"}
{"smiles": "COc1cc(/C=C2\\SC(=O)NC2=O)ccc1OCc1ccc(Cl)nc1", "activation, negative = inhibition": "-1.24% [at 1.84 µM] (inactive)"}
{"smiles": "O=C(N/N=C/c1cccc(Br)c1)c1ccc(N2CCCC2=O)cc1", "activation, negative = inhibition": "-0.625% (inactive)"}
{"smiles": "O=C(CNC(=O)c1cccs1)N/N=C/c1cccc(Br)c1", "activation, negative = inhibition": "3.62% (inactive)"}
{"smiles": "COc1ccc(CCNC(=O)CCc2ccccc2O)cc1OC", "activation, negative = inhibition": "19.5% (inactive)"}
{"smiles": "COCC(C)NC(=O)c1ccc(-n2nc(C(F)(F)F)cc2-c2cccs2)cc1", "note": "(configuration not stated)", "activation, negative = inhibition": "-0.235% (inactive)"}
{"smiles": "CCN(CC)c1ccc(/C=N/NC(=O)CNC(=O)c2cccs2)cc1", "activation, negative = inhibition": "11.8% (inactive)"}
{"smiles": "Cc1c(NC(=O)c2cc(-c3ccc(Br)cc3)on2)c(=O)n(-c2ccccc2)n1C", "activation, negative = inhibition": "1.87% (inactive)"}
{"smiles": "c1ccc(-c2noc(-c3cccs3)n2)nc1", "Potency": "0.355 µM (active)"}
{"smiles": "COc1ccc2c(Cl)c(C(=O)NCc3ccco3)sc2c1", "Potency": "3.16 µM (active)"}
{"smiles": "O=C(c1cc(COc2ccc(F)c(F)c2)on1)N1CCOCC1", "activation, negative = inhibition": "23.1% (inactive)"}
{"smiles": "CC(C)c1cc(C(N)=O)c(NC(=O)c2cccc(COc3ccc(Br)cc3)c2)s1", "Potency": "1.26 µM (active)"}
{"smiles": "O=C(COC(=O)c1ccccc1Cl)NC1CCCCCCC1", "activation, negative = inhibition": "-4.83% (inactive)"}
{"smiles": "COc1ccc2nc(NC(=O)NC3CCCCC3)sc2c1", "Potency": "2 µM (active)"}
{"smiles": "Cc1c(CNCCc2ccccc2)c(C(=O)O)c(C)n1-c1ccccc1", "activation, negative = inhibition": "0.0378% (inactive)"}
{"smiles": "Cc1cc(C(=O)COC(=O)CCCN2C(=O)c3ccccc3C2=O)c(C)n1C", "activation, negative = inhibition": "-6.04% (inactive)"}
{"smiles": "c1cnc(N2CCN(c3ccc4ccccc4n3)CC2)nc1", "Potency": "3.16 µM (active)"}
{"smiles": "CC1CCCC(C)N1C(=O)CSc1nnnn1C1CCCC1", "note": "(configuration not stated)", "activation, negative = inhibition": "22.7% (inactive)"}
{"smiles": "Cc1ccc(NC(=O)CNCc2ccccn2)cc1S(=O)(=O)N(C)C", "activation, negative = inhibition": "19.9% (inactive)"}
{"smiles": "Cc1cc(NC(=O)CSc2nnc(-c3ccc(Cl)s3)o2)no1", "activation, negative = inhibition": "-1.01% (inactive)"}
{"smiles": "O=C(OCc1ccc([N+](=O)[O-])cc1)c1ccccn1", "activation, negative = inhibition": "-1.27% (inactive)"}
{"smiles": "COc1ccc(OC)c(NC(=O)c2sc3nc(C)cc(C)c3c2N)c1", "activation, negative = inhibition": "8.54% (inactive)"}
{"smiles": "Cn1c(CC(=O)NNC(=O)c2ccccc2F)nc2ccccc21", "activation, negative = inhibition": "-10.1% (inactive)"}
{"smiles": "O=C(NCC#CCSc1nnc(-c2cccc3ccccc23)o1)c1cccs1", "activation, negative = inhibition": "2.25% (inactive)"}
{"smiles": "COc1cccc(NC(=O)CSc2nnc(-c3cccnc3)o2)c1", "activation, negative = inhibition": "-3.19% (inactive)"}
{"smiles": "O=C(Nc1ccc(Br)cn1)c1ccc([N+](=O)[O-])cc1Cl", "Potency": "2.51 µM (active)"}
{"smiles": "CCOc1ccc(C(=O)CCC(=O)Nc2ccncc2)cc1", "activation, negative = inhibition": "0.344% (inactive)"}
{"smiles": "Cc1cc(CN(C)C(=O)c2cc(COc3ccc(C)c(C)c3)on2)n[nH]1", "Potency": "2 µM (active)"}
{"smiles": "Cc1ccc(S(=O)(=O)Nc2nc3ccccc3s2)cc1[N+](=O)[O-]", "activation, negative = inhibition": "-15% (inactive)"}
